CYP2C19 inh: inhibitors of human CYP2C19. 21% of 96,000 active. P33261. CYP2C19 Supersomes, luciferin-H EGE luminescence, 30 min. inhibition, % at 5 µM;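 active = CYP2C19 inhibition above a set limit at 5 µM in the primary screen, cut at about 50% in these data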;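 also: plate controls were negative control wells for no effect and 2.5 mM tranylcypromine positive control for full effect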
CYP2C19 act: activators of human cytochrome P450 2C19; P33261; recombinant CYP2C19, luciferin-H EGE luminescence; hits give high values; 0 = fully inhibited enzyme, 1 = untreated enzyme; activation factor at 5 µM; 96,000 tested, under 10 active; AID 1025;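 active = activation factor of at least 2 at 5 µM in the primary screen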;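 also: 0 = wells with 2.5 mM tranylcypromine and 1 = vehicle-only wells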
CYP2C9 inh: human CYP2C9 inhibition; CYP2C9 Supersomes, luciferin-H conversion, luminescence; inhibition, % at 5 µM; 20% of 96,000 active;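 active = blocking of liver enzyme CYP2C9 beyond about 50% at 5 µM, limit read from the data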
Target sequence (P11712 whole entry, looked up): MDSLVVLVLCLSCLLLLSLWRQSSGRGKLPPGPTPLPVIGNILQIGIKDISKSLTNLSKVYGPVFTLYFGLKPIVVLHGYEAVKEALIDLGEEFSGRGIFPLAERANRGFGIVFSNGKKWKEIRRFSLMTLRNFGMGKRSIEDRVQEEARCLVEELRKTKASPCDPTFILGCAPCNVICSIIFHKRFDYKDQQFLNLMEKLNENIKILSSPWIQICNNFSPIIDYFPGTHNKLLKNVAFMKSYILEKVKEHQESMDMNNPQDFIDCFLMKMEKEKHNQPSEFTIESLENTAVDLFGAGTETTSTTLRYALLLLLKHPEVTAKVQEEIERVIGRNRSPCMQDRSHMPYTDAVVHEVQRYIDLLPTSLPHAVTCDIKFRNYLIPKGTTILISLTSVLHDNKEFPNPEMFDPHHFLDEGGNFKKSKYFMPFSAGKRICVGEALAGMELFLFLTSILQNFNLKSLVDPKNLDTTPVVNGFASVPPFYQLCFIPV
CYP2C9 act: activators of human CYP2C9. P11712. recombinant CYP2C9, luciferin-H conversion, luminescence; hits give high values; factor 1 = untreated enzyme, 0 = blocked. activation factor at 5 µM. 1.4% of 96,000 active. AID 1024;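 active = activation factor of 2 or more for CYP2C9 at a 5 µM dose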;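 also: 0 = sulfaphenazole-blocked wells and 1 = vehicle-only wells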
PLAP activator: activates human placental alkaline phosphatase; P05187; purified PLAP enzyme, luminescent substrate read-out; hits give high values; activation fold at 20 µM; 1.2% of 96,000 active; in the data active = activation fold above about 2
Starred values were filed as active, the others as inactive; . = no result given. Hits are enriched below; roughly 31% of the tested compounds scored in any of these assays.

SMILES	CYP2C19 inh	CYP2C19 act	CYP2C9 inh	CYP2C9 act	PLAP activator
CC1CC(N(C(=O)c2ccco2)c2ccccc2)c2ccccc2N1 (stereo not given)	84*	0.2	96*	0	1.1
Cc1noc(C)c1COC(=O)Cc1ccc(Cl)c(Cl)c1	32	0.7	12	0.9	0.9
CCN(CC)c1ccc(-c2c(C#N)c(N)nc(OC)c2C#N)cc1	3	1	54*	0.5	0.9
CCS(=O)(=O)N1CCC(C(=O)N2CCc3ccccc3C2)CC1	60*	0.4	-20	1.2	0.9
NC(=O)CSc1nnc(-c2ccncc2)n1CCc1ccccc1	-5	1	-4	1	1
O=C(Nc1ccc2ccccc2c1)c1onc2c1CCCC2	-10	1.1	-15	1.2	1.1
CCN(CC)c1cccc(OC2=NS(=O)(=O)c3ccccc32)c1	2	1	-26	1.3	1.2
Cc1occc1-c1nnc(SCC(=O)Nc2ccccc2N2CCCCC2)n1C	45	0.5	28	0.7	1.4
CCC(C)NC(=O)CSc1nc2n[nH]c(C)c2c(=N)n1-c1ccc(OC)cc1 (stereo not given)	5	0.9	-4	1	1.1
O=C(NC1CCCC1)c1ccc(S(=O)(=O)N2CCCC2)cc1	6	0.9	30	0.7	0.8
O=C(C1CCCCC1)N1CCCc2ccccc21	67*	0.3	45	0.6	1.2
Cc1[nH]n(-c2ccccc2)c(=O)c1C=Nc1cnc2ccccc2c1	11	0.9	-2	1	2.1*
CCOC(=O)c1c(-c2ccc(C)o2)csc1NC(=O)CN1CCN(CC)CC1	0	1	7	0.9	1.4
COc1cccc(NS(=O)(=O)CC23CCC(CC2=O)C3(C)C)c1 (stereo not given)	59*	0.4	6	0.9	1.1
O=C(O)COc1ccc2nsnc2c1Cl	-1	1	-13	1.1	1
Cc1cc(C)n(-c2nc3c(c(=O)[nH]c(=O)n3C)n2CC(O)COc2ccccc2)n1 (stereo not given)	25	0.8	14	0.9	1
Cc1nnc(NC(=O)c2ccc(S(=O)(=O)N(C)Cc3ccccc3)cc2)o1	-11	1.1	78*	0.2	1.6
CC(C)C12CCC(C(=O)O)C(C1)C(=O)O2 (stereo not given)	.	.	.	.	1
COc1ccc(CCNC(=O)CN(c2ccc(OC)c(OC)c2)S(C)(=O)=O)cc1OC	3	1	16	0.8	0.9
COc1ccccc1NC(=S)NNC(=O)c1ccc(O)cc1	22	0.8	3	1	2.4*
C=CCn1c(=O)c(C(=O)NCCc2ccccc2)c(O)c2ccccc21	28	0.7	34	0.7	1
O=C1CC(N2CCN(c3cccc(C(F)(F)F)c3)CC2)C(=O)N1c1ccccc1F (stereo not given)	47	0.5	84*	0.2	1.6
CN(C(=O)COc1cccc(Br)c1)C1CCS(=O)(=O)C1 (stereo not given)	11	0.9	1	1	1
CCOC(=O)C1=C2N(C)c3ccccc3N2CCC1=O	-8	1.1	-10	1.1	0.9
Brc1ccc(C2Nc3cccc4cccc(c34)N2)o1	71*	0.3	20	0.8	0.9
SMILES	CYP2C19 inh	CYP2C19 act	CYP2C9 inh	CYP2C9 act	PLAP activator
CC(C)Oc1cccc(C(=O)Nc2ccccc2N2CCOCC2)c1	38	0.6	59*	0.4	0.9
CCc1cc2c(=O)c(-c3cscn3)coc2cc1O	-10	1.1	-17	1.2	0.8
COc1ccc2cc(C3(C)NC(=O)N(CC(=O)NCc4ccco4)C3=O)ccc2c1 (stereo not given)	9	0.9	24	0.8	0.9
COc1ccc(OC)c(S(=O)(=O)N2CCCCCC2)c1	34	0.7	-12	1.1	1
COc1ccccc1C(=O)OCC(=O)Nc1ccc(OC(F)F)cc1	53*	0.5	29	0.7	0.6
CCOC(=O)c1sc(NC(=O)CSc2n[nH]c(-c3ccc(Cl)cc3Cl)n2)c(C#N)c1C	34	0.7	76*	0.2	1.2
COC(=O)Nc1ccc(S(=O)(=O)N2CCCCC2)cc1	32	0.7	37	0.6	0.9
CCNC(=O)NC(=O)CSc1nc2ccccc2n1CCOC	22	0.8	61*	0.4	1
CC1(C)Cc2c(sc3c2C2=NCCN2C=N3)CS1	-16	1.2	-3	1	1.1
COc1ccc(Br)cc1C1CC(=O)N2CN(C)CSC2=C1C#N (stereo not given)	60*	0.4	88*	0.1	1.2
Cc1[nH]c2ccccc2c1C1(O)C(=O)N(C(C)C)c2ccccc21 (stereo not given)	95*	0.1	6	0.9	1
Cc1[nH]nc2c1C(c1ccccc1F)CC(=O)N2 (stereo not given)	0	1	-8	1.1	1.4
CCOC(=O)C1=C(C)NC(=O)NC1c1ccc(OC(C)C(=O)O)c(OC)c1 (stereo not given)	-25	1.3	-28	1.3	1
COc1ccc(N(CC(O)Cn2nnc3ccccc32)S(=O)(=O)c2ccc(C)cc2)cc1 (stereo not given)	86*	0.1	69*	0.3	1.7
Cc1[nH]c2ccc(F)cc2c(=O)c1SC(F)(F)C(F)C(F)(F)F (stereo not given)	80*	0.2	56*	0.4	1
O=C(Nc1ccc2oc(-c3ccncc3)nc2c1)c1ccccc1F	41	0.6	68*	0.3	0.9
CCN(C(=O)CSc1nnc(NC2CCCCC2)s1)C1CCS(=O)(=O)C1 (stereo not given)	-23	1.2	-7	1.1	1
CCn1c(Cc2ccc(OC)cc2)nnc1SCC(=O)N1CCN(c2ccccc2)CC1	48	0.5	38	0.6	1.8
CN(CCC(=O)Nc1ccc2c(c1)OCO2)Cc1ccccc1	32	0.7	52*	0.5	0.9
CC1CCCN(C(=O)CSc2nnc(-c3c[nH]c4ccccc34)o2)C1 (stereo not given)	71*	0.3	-31	1.3	1.2
CCn1c(SCC(=O)Nc2c(C)n(C)n(-c3ccccc3)c2=O)nnc1-c1cccc(C)c1	3	1	5	1	1.2
O=C(NCc1ccco1)Nc1ccccc1Cl	47	0.5	3	1	0.8
CCC(C)(C)n1nnnc1C(c1ccc2ncccc2c1)N1CCN(Cc2ccc3c(c2)OCO3)CC1 (stereo not given)	-4	1	1	1	2.1*
COC(=O)COc1ccc(S(=O)(=O)NCCC2=CCCCC2)cc1	95*	0	69*	0.3	1.1

Screening results as filed in PubChem.
